{"source": "the supplement of paper PMC10011410", "system": "AmpC beta-lactamase (E. coli)", "experiment": "AmpC inhibition relative to DMSO; higher = more inhibition", "description": "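Aggregation counter-screen: inhibition of E. coli AmpC beta-lactamase (5 nM, nitrocefin substrate, 50 mM sodium phosphate pH 7.0, RT, 5 min) by KAT inhibitors at 4, 11, 33 and 100 uM, with or without 0.01% Triton X-100. Percent inhibition is relative to DMSO controls. Four technical replicates.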", "key": {"[1]": {"conditions": "4 µM, detergent: 0.01% Triton X-100"}, "[2]": {"conditions": "11 µM, detergent: 0.01% Triton X-100"}, "[3]": {"conditions": "33 µM, detergent: 0.01% Triton X-100"}, "[4]": {"conditions": "100 µM, detergent: 0.01% Triton X-100"}, "[5]": {"conditions": "100 µM, detergent: no detergent"}}, "note": "± gives the standard deviation of the averaged measurements."}
{"compound": "CC1=NN(c2ccc(C(=O)O)cc2)C(=O)/C1=C\\c1ccc(-c2cc(C)c(C)cc2[N+](=O)[O-])o1", "values": [{"measurement": "AmpC inhibition", "setting": "[1]", "result": "1.81 ± 2.9", "unit": "%"}, {"measurement": "AmpC inhibition", "setting": "4 µM, detergent: no detergent", "result": "-0.0252 ± 5.8", "unit": "%"}, {"measurement": "AmpC inhibition", "setting": "[2]", "result": "8.78 ± 2.2", "unit": "%"}, {"measurement": "AmpC inhibition", "setting": "11 µM, detergent: no detergent", "result": "-41.4 ± 11", "unit": "%"}, {"measurement": "AmpC inhibition", "setting": "[3]", "result": "5.34 ± 3.4", "unit": "%"}, {"measurement": "AmpC inhibition", "setting": "33 µM, detergent: no detergent", "result": "-43.6 ± 23", "unit": "%"}, {"measurement": "AmpC inhibition", "setting": "[4]", "result": "5.65 ± 3.5", "unit": "%"}, {"measurement": "AmpC inhibition", "setting": "[5]", "result": "4.46 ± 2.3", "unit": "%"}]}
{"compound": "CC(Cc1ccc(O)c(O)c1)C(C)Cc1ccc(O)c(O)c1", "note": "(stereo not given)", "values": [{"measurement": "AmpC inhibition", "setting": "[1]", "result": "0.262 ± 1.6", "unit": "%"}, {"measurement": "AmpC inhibition", "setting": "4 µM, detergent: no detergent", "result": "2.98 ± 9.9", "unit": "%"}, {"measurement": "AmpC inhibition", "setting": "[2]", "result": "-1.09 ± 14", "unit": "%"}, {"measurement": "AmpC inhibition", "setting": "11 µM, detergent: no detergent", "result": "23.2 ± 4", "unit": "%"}, {"measurement": "AmpC inhibition", "setting": "[3]", "result": "1.16 ± 12", "unit": "%"}, {"measurement": "AmpC inhibition", "setting": "33 µM, detergent: no detergent", "result": "47.4 ± 7.5", "unit": "%"}, {"measurement": "AmpC inhibition", "setting": "[4]", "result": "-4.88 ± 5.5", "unit": "%"}, {"measurement": "AmpC inhibition", "setting": "[5]", "result": "86 ± 2.8", "unit": "%"}]}
{"compound": "CCCCCCCc1ccc(CCc2cccc(O)c2C(=O)O)cc1", "values": [{"measurement": "AmpC inhibition", "setting": "[1]", "result": "1.37 ± 5", "unit": "%"}, {"measurement": "AmpC inhibition", "setting": "4 µM, detergent: no detergent", "result": "-4.68 ± 3.5", "unit": "%"}, {"measurement": "AmpC inhibition", "setting": "[2]", "result": "8.12 ± 2.9", "unit": "%"}, {"measurement": "AmpC inhibition", "setting": "11 µM, detergent: no detergent", "result": "61 ± 10", "unit": "%"}, {"measurement": "AmpC inhibition", "setting": "[3]", "result": "9.04 ± 3.8", "unit": "%"}, {"measurement": "AmpC inhibition", "setting": "33 µM, detergent: no detergent", "result": "97.2 ± 1.9", "unit": "%"}, {"measurement": "AmpC inhibition", "setting": "[4]", "result": "8.27 ± 3.7", "unit": "%"}, {"measurement": "AmpC inhibition", "setting": "[5]", "result": "99.4 ± 1.4", "unit": "%"}]}
{"compound": "O=C1/C(=C/c2ccc(O)c(Br)c2)CCC/C1=C\\c1ccc(O)c(Br)c1", "values": [{"measurement": "AmpC inhibition", "setting": "[1]", "result": "4.59 ± 5", "unit": "%"}, {"measurement": "AmpC inhibition", "setting": "4 µM, detergent: no detergent", "result": "7.44 ± 6.5", "unit": "%"}, {"measurement": "AmpC inhibition", "setting": "[2]", "result": "9.28 ± 8.5", "unit": "%"}, {"measurement": "AmpC inhibition", "setting": "11 µM, detergent: no detergent", "result": "55.4 ± 9.9", "unit": "%"}, {"measurement": "AmpC inhibition", "setting": "[3]", "result": "5.98 ± 3.4", "unit": "%"}, {"measurement": "AmpC inhibition", "setting": "33 µM, detergent: no detergent", "result": "78.6 ± 1.3", "unit": "%"}, {"measurement": "AmpC inhibition", "setting": "[4]", "result": "-4.62 ± 5.8", "unit": "%"}, {"measurement": "AmpC inhibition", "setting": "[5]", "result": "81.8 ± 1.7", "unit": "%"}]}
{"compound": "CNC(=O)Nc1ccc2c(c1)CC[C@@]21OC(=O)N(CC(=O)N(Cc2ccc(F)cc2)[C@@H](C)C(F)(F)F)C1=O", "values": [{"measurement": "AmpC inhibition", "setting": "[1]", "result": "5.14 ± 2.9", "unit": "%"}, {"measurement": "AmpC inhibition", "setting": "4 µM, detergent: no detergent", "result": "-1.32 ± 9.8", "unit": "%"}, {"measurement": "AmpC inhibition", "setting": "[2]", "result": "5.67 ± 2.5", "unit": "%"}, {"measurement": "AmpC inhibition", "setting": "11 µM, detergent: no detergent", "result": "5.86 ± 3.8", "unit": "%"}, {"measurement": "AmpC inhibition", "setting": "[3]", "result": "-0.581 ± 4.1", "unit": "%"}, {"measurement": "AmpC inhibition", "setting": "33 µM, detergent: no detergent", "result": "-6.17 ± 3.8", "unit": "%"}, {"measurement": "AmpC inhibition", "setting": "[4]", "result": "-3 ± 2.8", "unit": "%"}, {"measurement": "AmpC inhibition", "setting": "[5]", "result": "-3.55 ± 4.8", "unit": "%"}]}
